# According to PubChem BioAssay (NCI):
# The panel holds about 79,000 compounds, 15% with a hit somewhere; the sample as a whole holds those more often. A number with no mark means an inactive call. Calls of active or inactive are those of the source. Cut-off read from the data, not from the text of the source: active = growth inhibition above about 70%; inactive = the rest.
# How the values were obtained:
# [1] = NCI Yeast Anticancer Drug Screen. Data for the rad50 strain (AID 155);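 note: 0% = growth of vehicle-only cultures of the same strain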; details: S. cerevisiae rad50 strain growth inhibition, hits give high values
# Procedure, shortened: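 A DNA repair-deficient yeast mutant serves as the test organism; compound-induced growth inhibition is calculated against vehicle-treated cells.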
# [2] = NCI Yeast Anticancer Drug Screen. Data for the mec2-1 strain (AID 157); details: S. cerevisiae mec2-1 strain, hits give high values
# Procedure, shortened: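 Vehicle-treated cultures served as reference for growth inhibition of compound-exposed mec2-1 yeast.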
# [3] = NCI Yeast Anticancer Drug Screen. Data for the sgs1 mgt1 strain (AID 161);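 note: 0% = growth of cultures given vehicle only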; details: S. cerevisiae sgs1 mgt1 strain, hits give high values
# Procedure, shortened: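 Read-out: growth inhibition vs vehicle controls. Cells: mutant yeast strain deficient in DNA damage repair.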
# [4] = NCI Yeast Anticancer Drug Screen. Data for the cln2 rad14 strain (AID 165);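 note: 0% = growth equal to vehicle treated cultures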; details: S. cerevisiae cln2 rad14 strain, hits give high values
# Procedure, shortened: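 Each compound was tested on cln2 rad14 yeast. Inhibition of growth was calculated against vehicle-exposed controls.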
# [5] = NCI Yeast Anticancer Drug Screen. Data for the bub3 strain (AID 167); details: S. cerevisiae bub3 mutant strain, hits give high values
# Procedure, shortened: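 Inhibition values come from growth of compound-treated mutant yeast normalised to vehicle-treated controls.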
# [6] = NCI Yeast Anticancer Drug Screen. Data for the mlh1 rad18 strain (AID 175); details: S. cerevisiae mlh1 rad18 strain growth inhibition, hits give high values
# Procedure, shortened: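 Vehicle-treated cultures served as the reference for growth inhibition in a yeast strain carrying DNA damage repair alterations exposed to each compound.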
# [7] = at 5.0 µM (retest, dose inferred, filed as 0.5)
# [8] = at 50.0 µM (retest, dose inferred, filed as 5.0)
SMILES,"growth inhibition [1, 7]","growth inhibition [1, 8]",growth inhibition ([1]; at 50.0 µM),"growth inhibition [2, 7]","growth inhibition [2, 8]",growth inhibition ([2]; at 50.0 µM),"growth inhibition [3, 7] [%]","growth inhibition [3, 8]",growth inhibition ([3]; at 50.0 µM),"growth inhibition [4, 7]","growth inhibition [4, 8]",growth inhibition ([4]; at 50.0 µM),"growth inhibition [5, 7]","growth inhibition [5, 8]",growth inhibition ([5]; at 50.0 µM),"growth inhibition [6, 7]","growth inhibition [6, 8]",growth inhibition ([6]; at 50.0 µM)
N#CC(CC(=O)O)C(c1cccc2ccccc12)c1cccc2ccccc12 (configuration not stated),10%,99% (active),99.1% (active),17%,99% (active),98.5% (active),4,98% (active),98.8% (active),4%,99% (active),97.6% (active),17%,99% (active),98.5% (active),17%,99% (active),99.2% (active)
COC(=O)c1ccccc1C(=O)c1cc(OC)c2c(c1OC)CCCC2,-2%,59%,90.8% (active),0%,64%,94.5% (active),5,63%,75.5% (active),-69%,23%,47.6%,3%,-45%,77% (active),3%,24%,82.9% (active)
O=C(O)c1cc(Br)ccc1OCc1ccc(Cl)cc1,-1%,28%,43.9%,-1%,19%,51.2%,-7,5%,58%,-13%,27%,79.4% (active),-8%,9%,-2.25%,-8%,12%,52.9%
O=[N+]([O-])c1ccccc1N=Nc1c(O)[nH]c2cccc(C(F)(F)F)c12,50%,86% (active),93.9% (active),52%,81% (active),18.5%,60,90% (active),83.5% (active),-60%,92% (active),50.2%,47%,77% (active),46.5%,84% (active),97% (active),95.1% (active)
Cc1ccc2c(c1)SSc1ccc(C)cc1SS2,78% (active),92% (active),81% (active),42%,94% (active),27.9%,35,94% (active),75.7% (active),84% (active),91% (active),55.5%,79% (active),93% (active),73.2% (active),66%,93% (active),64.8%
Oc1ccc(/C=N/NC(=S)NC2CC3CC2C2C=CCC32)c(O)c1 (configuration not stated),46%,96% (active),87.8% (active),33%,97% (active),90.8% (active),49,98% (active),92.5% (active),26%,98% (active),89.3% (active),28%,52%,90.3% (active),65%,96% (active),90% (active)
Nc1cc(F)cc(F)c1[N+](=O)[O-],4%,21%,41%,4%,22%,0.45%,1,18%,53.3%,-1%,6%,-15.4%,-1%,19%,-1.5%,7%,26%,79.7% (active)
O=C(CCN1CCCCC1)N1CCc2c([nH]c3ccccc23)C1c1cccnc1 (configuration not stated),-8%,8%,13.1%,1%,16%,1.2%,0,-8%,-5.35%,5%,22%,-6.8%,4%,46%,-0.3%,2%,-4%,-14.4%
CC1=NN(c2nc(N)nc(NS(=O)(=O)c3cc(C)c(Cl)cc3S)n2)C(C)(C)C1,29%,13%,9.1%,-1%,-12%,-9.55%,-2,9%,35.9%,4%,10%,46.2%,11%,-17%,9.85%,-3%,4%,20%
CCCNCC/C=C/[Si](C)(C)C,-17%,99% (active),98.7% (active),-9%,99% (active),96.5% (active),-3,99% (active),97.6% (active),4%,99% (active),98.5% (active),-2%,99% (active),98.8% (active),10%,99% (active),98.8% (active)
[Br][Pt+2][Br].[NH-]c1cccc(I)c1.[NH-]c1cccc(I)c1,2%,60%,39.5%,1%,31%,22.2%,8,39%,30.8%,-1%,27%,12.6%,1%,-5%,3.25%,5%,81% (active),88.8% (active)
Cn1c(=O)c2c3oc(=O)cc(O)c3c(=O)n3c4ccccc4n(c1=O)c23,38%,83% (active),74.8% (active),29%,69%,19.9%,35,86% (active),45%,34%,45%,42.5%,31%,75% (active),42.3%,53%,92% (active),42.1%
CC(C)(C)OC(=O)NCCNC(=O)CN(CC(=O)O)C1CCCCC1N(CC(=O)O)CC(=O)O (configuration not stated),-16%,59%,50.4%,-7%,52%,62.3%,1,46%,61.6%,-21%,46%,15.9%,0%,75% (active),66.2%,-10%,66%,74.5% (active)
CS(=O)(=O)C(c1nc2nnc(NC(=O)Nc3ccc(Cl)cc3)n2[nH]c1=O)c1nc2nnc(NC(=O)Nc3ccc(Cl)cc3)n2[nH]c1=O,-14%,11%,32.2%,-20%,23%,74.5% (active),1,-7%,24.6%,-36%,3%,30.6%,-41%,19%,71.3% (active),-19%,32%,62.5%
O=C1C2C3C=CC(C3)C2C(=NS(=O)(=O)c2ccccc2)C2C3C=CC(C3)C12 (configuration not stated),-33%,9%,84.7% (active),-2%,0%,89.8% (active),3,14%,91.4% (active),-1%,-3%,22.1%,-2%,4%,53%,28%,12%,72.5% (active)
CCN(CC)C(=S)N/N=C(/c1ccccc1)c1ccccn1,42%,96% (active),70.7% (active),92% (active),97% (active),76.9% (active),44,97% (active),81.8% (active),80% (active),95% (active),81.8% (active),95% (active),96% (active),85.2% (active),96% (active),97% (active),83.1% (active)
CCS(=O)(=O)/C=C/c1ccncc1,-3%,11%,24.7%,3%,-1%,27.9%,-2,12%,6.4%,1%,12%,5.85%,-2%,2%,7.9%,11%,11%,20.3%
S=C(Nc1ccccc1)N(Cc1ccccc1)c1ccccc1,-7%,51%,62%,10%,57%,28.6%,-7,50%,46.2%,-8%,8%,32.5%,3%,42%,65.9%,4%,72% (active),48.7%
O=C1/C(=C\c2ccccc2)C(NC2CCCCC2)c2ccccc21 (configuration not stated),73% (active),99% (active),99.6% (active),43%,99% (active),99.7% (active),65,98% (active),99.7% (active),37%,100% (active),99.5% (active),75% (active),99% (active),99.5% (active),74% (active),99% (active),99.5% (active)
